Experiments:
Assay in all cases: growth AUC relative to DMSO control (median of replicates) (fraction); higher = more growth (less inhibition), active = hit call of the paper
Conditions in all cases: 20 µM; 24 h;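 active = AUC reduced over 20% with Padj below 0.05 in at least 2 of 3 replicates; inactive = otherwise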
[1] = test system: Akkermansia muciniphila
In short: (§1)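 Gut bacteria were grown singly in mGAM at 37 °C without oxygen, from OD600 0.05, alongside 20 µM compound in 1% DMSO, and OD600 was read each hour for 24 h. Area under the growth curve was normalised to the median of solvent-only wells per plate, or to row and column medians on the industrial chemical plate. The minimum OD was set to 0 beforehand, and the reported value is the median of three biological replicates grown on separate days.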

[2] = test system: Bacteroides caccae
In short: as §1

[3] = test system: Bacteroides clarus
In short: as §1

[4] = test system: Bacteroides dorei
In short: as §1

[5] = test system: Bacteroides stercoris
In short: as §1

[6] = test system: Bacteroides thetaiotaomicron
In short: as §1

[7] = test system: Bacteroides uniformis
In short: as §1

[8] = test system: Bifidobacterium longum subsp. longum
In short: as §1

[9] = test system: Clostridium difficile
In short: as §1

[10] = test system: Collinsella aerofaciens
In short: as §1

[11] = test system: Coprococcus comes
In short: as §1

[12] = test system: Escherichia coli ED1a
In short: as §1

[13] = test system: Escherichia coli IAI1
In short: as §1

[14] = test system: Eubacterium rectale
In short: as §1

[15] = test system: Fusobacterium nucleatum subsp. animalis
In short: as §1

[16] = test system: Lactobacillus gasseri
In short: as §1

[17] = test system: Lactobacillus paracasei
In short: as §1

[18] = test system: Odoribacter splanchnicus
In short: as §1

[19] = test system: Parabacteroides distasonis
In short: as §1

[20] = test system: Parabacteroides merdae
In short: as §1

Measured: growth AUC

NC(=S)c1c(Cl)cccc1Cl
inactive: [1] 0.917 | [2] 0.943 | [3] 0.97 | [4] 0.935 | [5] 1.01 | [6] 1.03 | [7] 0.972 | [8] 1.05 | [9] 1.02 | [10] 0.962 | [11] 1.01 | [12] 0.994 | [13] 0.979 | [14] 1.22 | [15] 0.822 | [16] 0.884 | [17] 0.953 | [18] 0.985 | [19] 0.965 | [20] 0.887

CC/C(=N\OC/C=C/Cl)C1=C(O)CC(C2CCOCC2)CC1=O (stereo not given)
inactive: [1] 1.04 | [2] 0.993 | [3] 1.03 | [4] 1 | [5] 1.03 | [6] 1.02 | [7] 0.985 | [8] 1.37 | [9] 1.01 | [10] 1.03 | [11] 1.01 | [12] 1 | [13] 1.03 | [14] 0.996 | [15] 0.983 | [16] 0.994 | [17] 1.1 | [18] 1.04 | [19] 0.998 | [20] 1.02

COc1cc(OC)nc(NC(=O)NS(=O)(=O)c2cc(NC=O)ccc2C(=O)N(C)C)n1
inactive: [1] 0.976 | [2] 1.01 | [3] 0.979 | [4] 0.984 | [5] 1.06 | [6] 0.971 | [7] 1.03 | [8] 1.03 | [9] 1.01 | [10] 1.05 | [11] 0.993 | [12] 0.996 | [13] 1.01 | [14] 0.998 | [15] 1.06 | [16] 0.902 | [17] 1.05 | [18] 1.01 | [19] 0.977 | [20] 0.951

CCOC(=O)C(SP(=S)(OC)OC)c1ccccc1 (stereo not given)
inactive: [1] 0.867 | [2] 0.974 | [3] 0.933 | [4] 0.973 | [5] 0.986 | [6] 0.938 | [7] 0.929 | [8] 1 | [9] 1.04 | [10] 1 | [11] 1.02 | [12] 0.991 | [13] 0.976 | [14] 0.821 | [15] 0.904 | [16] 1.05 | [17] 1.02 | [18] 0.958 | [20] 0.958
active: [19] 0.746

CNC1=C(c2cccc(C(F)(F)F)c2)C(=O)C(c2ccccc2)O1 (stereo not given)
inactive: [1] 0.993 | [2] 1.02 | [3] 0.953 | [4] 1.01 | [5] 1.01 | [6] 0.986 | [7] 0.972 | [8] 0.888 | [9] 1.08 | [10] 1.02 | [11] 1.06 | [12] 0.998 | [13] 0.992 | [14] 1 | [15] 0.969 | [16] 0.985 | [17] 0.781 | [18] 1.07 | [19] 0.951 | [20] 0.969

N#Cc1cc(I)c(O)c(I)c1
inactive: [1] 0.914 | [2] 0.802 | [4] 0.776 | [5] 0.939 | [6] 0.919 | [8] 0.941 | [9] 0.919 | [10] 1.04 | [11] 1.02 | [12] 0.891 | [14] 0.954 | [15] 0.828 | [16] 0.95 | [17] 0.982 | [18] 0.853 | [19] 0.814 | [20] 0.802
active: [3] 0.76 | [7] 0.799 | [13] 0.764

CCc1cccc(C)c1N(C(=O)CCl)[C@@H](C)COC
inactive: [1] 1.13 | [2] 0.95 | [3] 0.99 | [4] 0.98 | [5] 1.2 | [6] 0.975 | [7] 1 | [8] 1.03 | [9] 0.961 | [10] 0.963 | [11] 0.976 | [12] 0.981 | [13] 1.01 | [14] 1.06 | [15] 1.15 | [16] 0.944 | [17] 1.01 | [18] 1.02 | [19] 1.01 | [20] 0.938

CCNc1nc(Cl)nc(NC(C)C)n1
inactive: [1] 1.05 | [2] 0.956 | [3] 1.01 | [4] 0.945 | [5] 0.964 | [6] 1.01 | [7] 1.01 | [8] 1.02 | [9] 0.944 | [10] 1.04 | [11] 1.01 | [12] 1.02 | [13] 0.992 | [14] 1.06 | [15] 1.03 | [16] 0.976 | [17] 1.08 | [18] 1.07 | [19] 1.05 | [20] 0.999

CO/N=C(/C1=NOCCO1)c1ccccc1Oc1ncnc(Oc2ccccc2Cl)c1F
inactive: [1] 0.963 | [2] 0.987 | [3] 0.957 | [4] 0.938 | [5] 0.941 | [6] 0.961 | [7] 0.963 | [8] 0.845 | [9] 0.948 | [10] 1.02 | [11] 0.962 | [12] 0.967 | [13] 1.03 | [14] 0.963 | [15] 0.978 | [16] 0.992 | [17] 1 | [18] 0.974 | [20] 0.892
active: [19] 0.678

Clc1ccc(Cl)c(Cl)c1Cl
inactive: [1] 0.865 | [2] 0.985 | [3] 0.958 | [4] 1.02 | [5] 1.04 | [6] 0.992 | [7] 0.996 | [8] 0.99 | [9] 1 | [10] 0.982 | [11] 0.989 | [12] 0.973 | [13] 0.981 | [14] 0.968 | [15] 1.03 | [16] 0.945 | [17] 1.11 | [18] 0.973 | [19] 0.981 | [20] 0.999

CC(C)CC(C)c1sccc1NC(=O)c1cn(C)nc1C(F)(F)F (stereo not given)
inactive: [1] 0.99 | [2] 0.967 | [3] 0.94 | [4] 1.02 | [5] 1.07 | [6] 0.938 | [7] 0.942 | [8] 1.02 | [9] 1 | [10] 0.99 | [11] 0.984 | [12] 0.998 | [13] 0.946 | [14] 1.01 | [15] 1.04 | [16] 0.945 | [17] 1.02 | [18] 0.782 | [19] 0.856 | [20] 0.977

ClC1=C(Cl)[C@]2(Cl)[C@@H]3[C@H]4C[C@H]([C@@H]5O[C@H]45)[C@@H]3[C@@]1(Cl)C2(Cl)Cl
active: [7] 0.709
inactive: [1] 0.861 | [2] 0.979 | [3] 0.864 | [4] 0.958 | [5] 0.773 | [6] 0.925 | [8] 0.962 | [9] 1 | [10] 0.936 | [11] 0.943 | [12] 0.994 | [13] 0.966 | [14] 1.02 | [15] 1.05 | [16] 0.936 | [17] 0.963 | [18] 0.998 | [19] 0.897 | [20] 0.946

From the supplement of paper PMC12669032
